Screens as filed in PubChem.
HSP90 inh: inhibitors of HSP90 luciferase refolding in rabbit reticulocyte lysate; luciferase refolding luminescence, 3 h; inhibition, % at 5.6 µM; actives 0.91% (n = 290,000);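 active = inhibition above the screen-wide mean plus 3 SD, computed separately per campaign, cut at about 16% in these data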;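 note: inhibitors lower the luminescence because luciferase stays unfolded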
LMP1 NFkB inh: inhibitors of Epstein-Barr LMP1-induced NF-kappaB reporter; inhibition, % at 12.5 µM; LMP1-induced NF-kappaB luciferase reporter cells, luminescence; actives 0.69% (n = 350,000); in the data active = inhibition above about 41%
TROY NFkB inh: inhibitors of TROY-dependent NF-kB signaling; Q293 LMP1-TROYcd NF-kB luciferase reporter, 4 h; inhibition, % at 10 µM; actives 0.98% (n = 360,000); AID 1347056;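 active = compounds whose plate-normalised and pattern-corrected inhibition of the luciferase reporter signal at the single screening dose is 50% or more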
TWEAK-Fn14 inh: blocks TWEAK-Fn14 interaction in a reporter cell assay | inhibition, % at 10 µM | TWEAK-stimulated Fn14 reporter cells, luciferase luminescence, 8 h | actives 2% (n = 360,000) | AID 1159606; in the data active = inhibition above about 50%
HSF1 activator: increases HSF-1 driven luciferase reporter signal. activation, % at 9 µM. actives 1.7% (n = 300,000). NIH3T3-HGL HSF-1 luciferase reporter, MG132, 8 h; 100% = twice DMSO control signal. AID 504408;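 active = mean replicate activation of at least 50% with a set share of replicates each reaching 50%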
HSF1 inhib: HSF1 inhibition; NIH3T3-HGL HSE-luciferase, MG132-induced, luminescence 8 h; active compounds read low; activity change, negative = inhibition, % at 7.5 µM (by protocol); actives 0.77% (n = 300,000); AID 2098;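 active = more than half of replicate wells show activity change below -50%, luminescence cut by over half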;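 note: luciferase reports HSF-1 transcriptional activity via heat shock element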
Large screens that a line does not name were inactive. Sampled rows, rich in hits. Any-hit rate of the full collection: about 4.7%.

CC(=O)c1nn(-c2cccc(Br)c2)cc1C(=O)c1ccc(Cl)cc1	HSF1 activator 84
CCCCCCN1C[C@@H](n2cc(COC(=O)c3ccccc3)nn2)[C@H](O)C[C@@H]1c1ccc(Cl)cc1	none (no result: HSP90 inh, HSF1 activator, HSF1 inhib)
Nc1[nH]c(C(=O)c2ccccc2)c(-c2ccc(Cl)c(F)c2)c1C(=O)NCCc1c[nH]c2ccccc12	none (no result: HSP90 inh, LMP1 NFkB inh, HSF1 activator, HSF1 inhib)
Cn1c(=O)c2cc(NC(=O)CCc3ccccc3)ccc2n1-c1ccccc1F	none (no result: HSP90 inh, LMP1 NFkB inh, HSF1 activator, HSF1 inhib)
CCN(CC)C(=O)c1cccc(-c2csc(C(C)(O)c3cccc(F)c3)n2)c1 (stereo not given)	TWEAK-Fn14 inh 53.0 (no result: HSP90 inh, LMP1 NFkB inh, HSF1 activator, HSF1 inhib)
CCC(=O)N1CCC1(C)C(=O)NCc1ccc(SC)cc1 (stereo not given)	none (no result: HSP90 inh, LMP1 NFkB inh, HSF1 activator, HSF1 inhib)
COc1ccccc1Nc1nc(NCCCN(C)C)nc(N)c1[N+](=O)[O-]	HSF1 inhib -73.0
Cc1cc(C)cc(CC(=O)N2CCC2(C)C(=O)NS(=O)(=O)c2ccc(Br)cc2)c1 (stereo not given)	none (no result: HSP90 inh, LMP1 NFkB inh, HSF1 activator, HSF1 inhib)
COc1ccc(OC)c(NS(=O)(=O)c2ccc3[nH]c(=O)[nH]c3c2)c1	none (no result: HSP90 inh, HSF1 activator, HSF1 inhib)
COCc1cccc(-c2csc(C(NC(C)=O)c3cccc(OC)c3)n2)c1 (stereo not given)	none (no result: HSP90 inh, LMP1 NFkB inh, HSF1 activator, HSF1 inhib)
COc1ccc(NC(=O)CSc2nc(O)cc(=O)n2-c2ccccc2)cc1	none
Cc1cccc(NC(=O)CN2C(=O)N/C(=C/c3ccc(-c4cccc(C(=O)O)c4C)o3)C2=O)c1	none
CCN1CCC(O)(/C=C/c2ccc(C(C)C)cc2)C(C(=O)/C=C/c2ccc(C(C)C)cc2)C1 (stereo not given)	none (no result: HSP90 inh, HSF1 activator, HSF1 inhib)
O=C1CCCc2cc3c(cc21)CCCC3	none (no result: HSP90 inh, HSF1 activator, HSF1 inhib)
CCc1nc2ccc(C(=O)NCc3ccc(OC)cc3)cn2c1N(CC)CCN(C)C	none (no result: HSP90 inh, LMP1 NFkB inh, HSF1 activator, HSF1 inhib)
Cc1nc(Nc2nc(-c3ccccc3)cc(=O)[nH]2)nc2ccccc12	none
COc1cc(/C=C/C(=O)N2CCOCC2)ccc1OCc1ccccc1	HSF1 activator 75
COc1ccc(Nc2nc(N)nc(CSc3nccn3C)n2)cc1	HSF1 activator 55
CCC(=O)Nc1ccc(C(=O)OCc2ccccc2Cl)cc1	HSF1 activator 116
c1cncc(-c2nc(-c3ccc4c(c3)OCCO4)cs2)c1	TWEAK-Fn14 inh 52, HSF1 activator 64
CSC1SCC2C(=O)N(C)C(C(C)C)C(=O)OCC(NC(=O)c3cnc4ccccc4n3)C(=O)NC(C)C(=O)N(C)C1C(=O)N(C)C(C(C)C)C(=O)OCC(NC(=O)c1cnc3ccccc3n1)C(=O)NC(C)C(=O)N2C (stereo not given)	LMP1 NFkB inh 85, TROY NFkB inh 65, TWEAK-Fn14 inh 92 (no result: HSP90 inh, HSF1 activator, HSF1 inhib)
COc1ccc(-c2csc(NC3OC(=O)c4c3ccc(OC)c4OC)n2)cc1OC (stereo not given)	TWEAK-Fn14 inh 67, HSF1 activator 60
COc1ccc(C(=O)c2coc3ccc(OC(C)=O)cc23)cc1	TWEAK-Fn14 inh 57
COc1ccc(C(Nc2cc(C)ccn2)c2ccc3ccc(C)nc3c2O)cc1 (stereo not given)	none
Cc1ccccc1CC1(CO)CCCN(C(=O)c2ccccc2Cl)C1 (stereo not given)	HSF1 activator 54.7
O=C(/C=C/Nc1ccc(F)cc1F)c1ccco1	TWEAK-Fn14 inh 72.6
CC(O)(c1ccccc1)c1nc(-c2ccncc2)cs1 (stereo not given)	none (no result: HSP90 inh, LMP1 NFkB inh, HSF1 activator, HSF1 inhib)
C/C(CC(=O)Nc1cccc2c1CCCC2)=N\NC(=O)Cc1ccccc1	none
CCOC1=C2[C@H](c3ccccc3)N(S(=O)(=O)c3ccc(C)cc3)C(C(C)(C)C)[C@H]2C(C#N)(C#N)C(C#N)(C#N)C1 (stereo not given in full)	TWEAK-Fn14 inh 54 (no result: HSP90 inh, LMP1 NFkB inh, HSF1 activator, HSF1 inhib)
O=c1c(O)c(-c2ccc(O)c(O)c2)oc2cc(O)ccc12	TWEAK-Fn14 inh 56 (no result: HSP90 inh, HSF1 activator, HSF1 inhib)
Cc1cc(NC(c2cccnc2)c2c(C)[nH]c3ccccc23)no1 (stereo not given)	HSP90 inh 16
O=C(Oc1ccc2c(c1)OCO2)c1cc2c(s1)CCC2	HSF1 activator 81
Clc1ccc(OCc2nc3ccccc3[nH]2)cc1	HSF1 activator 77.3
COc1ccc2nc(Nc3ccccc3OC)sc2c1	HSF1 activator 73
Cn1cc(NC(=O)OCc2ccc(Cl)cc2)c(C(F)(F)F)n1	HSF1 activator 56
O=C1OCCC1Sc1nnc(-c2ccco2)o1 (stereo not given)	none
CC(=O)Nc1ccc(NC(=O)Nc2cccc(Cl)c2)cc1	none
COc1ccc(-c2ocnc2C(=O)NCc2nn(-c3ccccc3)nc2C)cc1	TWEAK-Fn14 inh 50 (no result: HSF1 activator, HSF1 inhib)
COc1ccc(Cl)cc1Nc1nc(N)c2ccccc2n1	none
Cc1ccccc1NC(=S)N(Cc1ccccc1)Cc1cccnc1	none
COc1cc(/C=C(\C#N)c2ccccn2)ccc1OCc1ccc(Cl)cc1	HSF1 activator 68
C=CCn1c(SCc2csc(C)n2)nc2sc3c(c2c1=O)CCCC3	LMP1 NFkB inh 44
COc1c(C(=O)Nc2ccc(Cc3ccncc3)cc2)ccc2ccccc12	TROY NFkB inh 57
O=[N+]([O-])c1c(NCCCO)cc(Sc2ccc(Cl)cc2)c2nonc12	LMP1 NFkB inh 48, TROY NFkB inh 79, HSF1 activator inconclusive
Cc1cc(N)n(-c2ccc(C(=O)O)cc2)n1	HSF1 inhib -67.0
CC(C)c1nnc(NC(=O)CCS(=O)(=O)c2ccccc2)s1	none
COC(=O)[C@]12CCCCC=C1N(Cc1cccc3ccccc13)C(=O)[C@H](CC(=O)N1CCN(C(=O)c3ccco3)CC1)C2	none (no result: HSP90 inh, LMP1 NFkB inh, HSF1 activator, HSF1 inhib)
Clc1cccc(Cc2c(-c3ccco3)nc3ccc(Cl)cn23)c1	TWEAK-Fn14 inh 64 (no result: HSP90 inh, LMP1 NFkB inh, HSF1 activator, HSF1 inhib)
COc1ccc(/C=C(\C#N)C(=O)NCc2ccccc2)cc1O	none
CC1(C(=O)NS(=O)(=O)c2cccs2)CCN1C(=O)C1CC1 (stereo not given)	none (no result: HSP90 inh, LMP1 NFkB inh, HSF1 activator, HSF1 inhib)
CC(C)(C(=O)N1CCC1(C)C(=O)NS(=O)(=O)c1ccc(C#N)cc1)c1ccccc1 (stereo not given)	none (no result: HSP90 inh, LMP1 NFkB inh, HSF1 activator, HSF1 inhib)
O=C(Nc1nnc(-c2ccc3c(c2)CCCC3)o1)c1c(F)cccc1F	TWEAK-Fn14 inh 53
COc1cc2[nH]c3c(N4CCN(c5ccccn5)CC4)ncnc3c2cc1OC	TWEAK-Fn14 inh 73
CN1CCN(c2ccc(NC(=O)c3ccc([N+](=O)[O-])o3)cc2Cl)CC1	HSF1 inhib -77.5
COc1ccc2nc(SCC(=O)Nc3ccc4c(c3)OCCO4)[nH]c2c1	TROY NFkB inh 69, TWEAK-Fn14 inh 89, HSF1 inhib -53
O=C(CSc1nnc2ccccn12)NC(=O)Cc1ccccc1	TWEAK-Fn14 inh 51.5
O=C1CCN(CC2CCCCC2)C=C1C(=O)c1ccccc1	none (no result: HSP90 inh, HSF1 activator, HSF1 inhib)
N#CC(C#N)=C1C=CC=CN1/C(=C\c1ccccc1)C(=O)c1cccs1	HSF1 activator 214
O=C1NC(=Nc2ccccc2Cl)S/C1=C\c1cccc([N+](=O)[O-])c1O	none
CCOC(=O)c1ccc(NC(=O)CCS(=O)(=O)c2ccc(Br)s2)cc1	HSF1 activator 117
COc1cc(OC)cc(C2=Cc3ccc(OC)cc3C(CC(C)=O)N2c2ccc(-c3cccs3)cc2)c1 (stereo not given)	none (no result: HSP90 inh, LMP1 NFkB inh, HSF1 activator, HSF1 inhib)
CC(C)NC(=O)CSc1nnc2sc3ccccc3n12	none
CN(C)CCNc1ncnc2c1ncn2[C@H]1CN(Cc2ccc(Cl)cc2)C[C@@H](CO)O1	none (no result: HSP90 inh, LMP1 NFkB inh, HSF1 activator, HSF1 inhib)
Cc1ccc(S(=O)(=O)c2nc(S(C)(=O)=O)sc2NCC2CCCO2)cc1 (stereo not given)	TWEAK-Fn14 inh 87 (no result: TROY NFkB inh)
CN(C)/C=C/C(=O)c1ccc2noc(-c3ccccc3)c2c1	LMP1 NFkB inh 60
